Measurements published in PubChem BioAssay AID602254 (Broad Institute, 2012).
The campaign covered roughly 1,000 compounds. Fewer than 10 were called active.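 Rule for the calls: active = fitted half-maximal concentration no higher than twice the top valid tested dose, with signal falling; inconclusive = flat curve with 30 to 70% inhibition, or poor fit; inactive = the rest.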 Only a sample is shown. Entries with a potency or affinity are not part of this list.

Biological target: Golgi-associated PDZ and coiled-coil motif-containing protein (Homo sapiens) (UniProt Q9HD26)
Assay: CAL PDZ domain peptide-binding inhibitors, dose response, biochemical, fluorescence polarization, untagged CAL PDZ, cherry-pick, set 2 (AID 602254);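 note: more negative means stronger blocking of peptide binding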
Settings: Purified CAL PDZ, TMR peptide fluorescence polarization; series mostly up to 60 µM

outcome, inactive:
C=CCNC(=S)NNC(=O)c1ccc(C)c(Cl)c1
Cc1ccc(S(=O)(=O)c2nc(NN(C)C)sc2Cl)cc1
CC(=O)c1cccc(CN2CCN(CC=C(C)C)C(CCO)C2)c1 (stereo unspecified)
CC1CCN(C(=O)CNC(=O)c2ccc(Cl)cc2Cl)CC1
CCn1nnc(NC(=O)Cc2ccc(Cl)cc2)n1
O=C(Nc1cccc(-n2cnnn2)c1)c1ccc(OC(F)(F)F)cc1
O=C(c1cc(COc2ccccc2)on1)N1CCCC(CN2CCOCC2)C1 (stereo unspecified)
CC(C)(C)n1ncc2c(=O)n(Cc3ccc(Cl)c(Cl)c3)cnc21
CSc1ccccc1OCc1cc(C(=O)N2CCN(c3ccccc3)CC2C)no1 (stereo unspecified)
COc1cc(C(=O)NNC(=O)c2ccc3c(c2)OCCO3)cc(OC)c1OC
COc1cc(S(=O)(=O)Nc2ccc(C(=O)NCC(=O)O)cc2)ccc1NC(C)=O
O=C(N/N=C/c1cccnc1)c1[nH]ncc1Br
CCOC(=O)c1ccc(NC(=O)C2CCCO2)cc1 (stereo unspecified)
CC(=O)c1cccc(NC(=O)CCNC(=O)c2cccc(C)c2)c1
COc1cc(OC)c(C(=O)NCc2ccc3c(c2)OCO3)cc1OC
CC1CC(C)CN(C(=O)CCn2c(=O)oc3ccccc32)C1 (stereo unspecified)
Cc1ccc(CNS(=O)(=O)c2ccc(C(F)(F)F)cc2)n1C
Cc1ccc2nc(N3CCN(Cc4nnnn4C4CCCC4)CC3)c(C#N)cc2c1
Cc1ccc(Cn2c(=O)n(CCC(=O)NCc3ccc4c(c3)OCO4)c(=O)c3ccccc32)cc1
Cc1ccc2c(c1)N(CC(=O)Nc1ccccc1F)C(=O)CO2
CC(C)(C)OC(=O)N1CCC(NC(=O)c2[nH]cnc2C(=O)Nc2cccc(Cl)c2)CC1
COC(=O)c1ccc(OCC(O)CN2CCc3cc(OC)c(OC)cc3C2c2ccccc2)cc1 (stereo unspecified)
COc1ccccc1OCC(O)Cn1nc(C)cc1C (stereo unspecified)
O=C(O)c1ccccc1CSc1nnnn1-c1ccccc1
CC(C)c1ccc(NC2CCCN(C(=O)c3ccnn3C)C2)cc1 (stereo unspecified)
c1ccc(-c2ccccc2OCCOCCN2CCc3ccccc3C2)cc1
CCOc1ccccc1C(=O)NCC(=O)OCc1csc(CC(=O)Nc2ccc(C)cc2)n1
CCCn1nnc(NC(=O)c2ccc3c(c2)OCO3)n1
CC(=O)n1nc(-c2ccccc2)nc1NCc1cccs1
C/C(=N\OC(=O)c1cccc(C(F)(F)F)c1)c1sc(-c2ccccc2)nc1C
COc1ccccc1-c1c(C)nn2c(N)c(-c3ccccc3)cnc12
CC(=O)c1ccc(OCc2cc(C(=O)NCCc3ccc(Cl)cc3)no2)cc1
Cc1c(C(=O)N2CCCCC2)c(S(=O)(=O)NCc2ccc(Cl)cc2)c(C)n1C
O=C(c1ccc(S(=O)(=O)NCC2CCCO2)cc1)N1CCN(c2ccccc2)CC1 (stereo unspecified)
O=C(Nc1cccc(C(=O)N2CCCCC2)c1)C1CC1
CCCN(CC(=O)Nc1ccccc1C)C(=O)CCCc1c[nH]c2ccccc12
O=C(COC(=O)Cc1c(F)cccc1Cl)NC(=O)c1ccccc1
Cc1ccccc1C(=O)NN1CCOCC1
COc1ccc(CN(C)C(=O)CNC(=O)CNC(=O)c2ccc(Cl)cc2Cl)cc1F
Cc1ccc(NC(=O)c2c(-c3ccccc3)noc2C)nc1
Cc1[nH]c2c(C(=O)N3CCCC(CCC(=O)NCc4ccccc4F)C3)cccc2c1C (stereo unspecified)
Cc1ccc(C(C)C)cc1OCCn1cncn1
COCC(C)N1CCC(Oc2cccc(C(=O)NCCc3ccccc3)c2)CC1 (stereo unspecified)
CC(=O)Nc1sc2c(c1C(N)=O)CCC2
CCOc1ccc(NC(=O)CN(C)S(=O)(=O)c2cccs2)cc1
CCCCCN1CSC(=S)N(Cc2ccccc2)C1
COc1ccc(/C=N/NC(=O)CNC(=O)c2ccncc2)cc1OC
O=C(Nc1ccccc1Cl)N1CCN(c2ccc3nnc(-c4ccccc4)n3n2)CC1
CC(=O)Nc1ccc(-c2cc(NC(C)=O)n(-c3ccccc3)n2)cc1
FC(F)(F)c1ccccc1NC(=S)N1CCCC1
COc1ccc(S(=O)(=O)N(C(C)=O)c2ccc3oc(=O)sc3c2)cc1
CCN(c1ccccc1)S(=O)(=O)c1ccc(C(=O)N2CCN(c3ccccc3)CC2)cc1
Cc1cc(C)c(C#N)c(Nc2cccc(C)c2C)n1
COc1ccc(Br)cc1CNc1ccc2[nH]c(=O)[nH]c2c1
Cc1ccc(OCC(=O)N2CCN(C(=O)c3cccs3)CC2)cc1
O=S(=O)(c1ccccc1)N(CC(O)COc1ccccc1)c1ccccc1 (stereo unspecified)
COc1ccccc1N(CC(=O)N1CCN(c2ccccc2)CC1)S(=O)(=O)c1ccc(C)cc1
CC(C)=C1C(=O)NN(c2cccc(Cl)c2)C1=O
Cc1cc(Br)ccc1NC(=O)CN1CCN(c2ccccn2)CC1
O=C(c1ccc(-c2ccccc2)cc1)N1CCN(c2ccccn2)CC1
COCC(=O)N1CCC(Oc2ccc(C(=O)NCc3cnc(C)cn3)cc2)CC1
Cc1ccc(S(=O)(=O)N(C)C)cc1NC(=S)N1CCc2ccccc21
C/C(CC(=O)Nc1ccc2c(c1)OCCO2)=N\NC(=O)COc1ccc(Cl)c(C)c1
COc1ccc(C(=O)NCC(=O)NCc2ccncc2)cc1
Cn1nc(C(=O)Nc2nc(-c3ccccn3)cs2)c2ccccc2c1=O
Cc1ccsc1C(=O)NNC(=O)c1cccc(S(=O)(=O)N2CCCC2)c1
Cc1ccc(C(=O)Nc2cccc(C(=O)N3CCOCC3)c2)cc1Cl
COc1ccc(OCC(=O)Nc2ccccc2C(=O)N2CCOCC2)cc1
O=C(Nc1ccccc1C(=O)O)c1cccc(N2C(=O)c3ccccc3C2=O)c1
Cc1cccc(OCCCn2c(CO)nc3ccccc32)c1
O=c1[nH]c2ccccc2cc1CN(CC1CCCO1)S(=O)(=O)c1ccccc1 (stereo unspecified)
